The source of these data is PubChem BioAssay (NCATS).

Records with an inconclusive call do not appear. Values without a mark were called inactive. Calls of active or inactive are those of the source. Calls come from the whole dose curve; as a rule, active = well fitted inhibition curve with a large enough effect; inconclusive = small, poorly fitted or top-dose-only effect; inactive = no such curve, though single readings can be large or run the other way.

The test in a line: Counterscreen for APE1 Inhibitors: Fluorescent Dye Displacement Validation Assay (AID 1707). The settings on record: fluorescent dye displacement from DNA; series mostly up to 57.1 µM; activity change, negative = inhibition: at the top concentration. The source says:
In order to distinguish true inhibitors of DNA-processing enzymes from promiscuous DNA-binding compounds among screening assay hits, we developed a homogeneous and miniaturized assay based on fluorescent dye displacement test as originally described by Tse and Boger (Accounts of Chemical Research (2004) 37: 61-69). The assay is based on the strong enhancement of fluorescence when Thiazole Orange (ThO) binds to double-stranded DNA: conversely, in the presence of a DNA-binding compound, Thiazole Orange is displaced from the DNA and its fluorescence is reduced.
Buffer. 50 mM Tris-HCl (pH7.5) containing 50mM NaCl, 2 mM MgCl2, and 0.01% Tween-20.
Buffer containing 250 nM ThO in columns 3 and 4 as negative control (no dsDNA).
Reaction mixture: 250 nM ThO and 50 nM dsDNA at final concentration dispensed throughout the plate: in columns 1, 2, 5-48. Column 1 is neutral (100% activity).
5''TAMRA- TC ACC FTC GTA CGA CTC
3'' AG TGG GAG CAT GCT GAG
where F denotes tetrahydrofuran.
Control: Pintool transfer of control compound WB64 (W4761, Sigma-Aldrich) to column 2 of all assay plates as a two-fold 16-point dilution in duplicate (concentration range 5.75 uM - 0.175 nM).
Four uL of reaction mixtures were dispensed to 1536-well Greiner black solid bottom plates. Compounds (23 nL) were transferred […] in order to measure the endpoint fluorescence using 480 nm excitation and 540 nm emission fluorescence protocol.
In general terms: Counterscreens check selectivity or assay interference.
Turning to `CN1C(=O)CCS(=O)(=O)C1c1ccc(Cl)cc1` (centres undefined), the “activity change, negative = inhibition” value was 5.88%.

With `C[C@]12CCC(=O)C=C1CC[C@@H]1[C@@H]2CC[C@]2(C)C(=O)CC[C@@H]12`, the “activity change, negative = inhibition” value was -1.33%.

On to `CC(C)N(CCC(C(N)=O)(c1ccccc1)c1ccccn1)C(C)C` (centres undefined), for which the molecule was classed as inactive.

As for `CCCCC/C=C\C/C=C\C/C=C\C/C=C\CCCC(=O)NCC(=O)O`, the “activity change, negative = inhibition” value was 20.8%.

For `NCCc1ccc(O)cc1`, the “activity change, negative = inhibition” value is 0.193%.

Turning to `CC(C)(C)NCC(O)c1ccccc1Cl` (centres undefined), the “activity change, negative = inhibition” value is 0.574%.

`O=C(O)CCCc1ccc(N(CCCl)CCCl)cc1`: the “activity change, negative = inhibition” value was 3.73%.

`CCC1(c2ccc(N)cc2)CCC(=O)NC1=O` (centres undefined): the “activity change, negative = inhibition” value was 1.41%.

As for `CC(NC(C)(C)C)C(=O)c1cccc(Cl)c1` (centres undefined), the “activity change, negative = inhibition” value is -0.102%.

For `O=c1[nH]oc2c1CCNC2`, the “activity change, negative = inhibition” value was -6.77%.

For `Cn1c(=O)c2[nH]cnc2n(C)c1=O`, the “activity change, negative = inhibition” value was 152%.

For `CC(C)c1cccc(C(C)C)c1O`, the “activity change, negative = inhibition” value is 1.54%.

For `C=C(C)[C@H]1CN[C@H](C(=O)O)[C@H]1CC(=O)O`, the “activity change, negative = inhibition” value is -0.911%.

Take `O=P1(N(CCCl)CCCl)NCCCO1` (centres undefined): the “activity change, negative = inhibition” value is 1.6%.
